Assay results from PubChem BioAssay (NCI).
Where “and” joins values, the source holds several entries; their conditions need not be identical. Equal values may be shown once. The panel holds about 83,000 compounds, 20% with a hit somewhere; the sample as a whole holds those more often.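 Step 1: grow cells in 96-well plates. Step 2: add test compound at a single concentration. Step 3: incubate 48 h. Step 4: record percent growth.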 Unmarked numbers belong to inactive results. Calls of active or inactive are those of the source. Rule for the calls: active = growth percent below 10; inactive = the rest.

Legend:
Experiment in all cases: NCI-60 one-dose screen, 48 h (100 = growth as untreated, 0 = no growth, -100 = all killed)
[1] = test system: T-47D breast; details: 10 µM
[2] = test system: BT-549 breast; details: 10 µM
[3] = test system: MDA-MB-435 melanoma; details: 10 µM
[4] = test system: SW-620 colon; details: 10 µM
[5] = test system: MCF7 breast
[6] = test system: HCT-116 colon; details: 10 µM
[7] = test system: HCC-2998 colon; details: 10 µM
[8] = test system: KM12 colon; details: 10 µM

Structure (SMILES) | growth [1] | growth [2] | growth [3] | growth [4] | growth ([5]; 10 µM) | growth [6] | growth [7] | growth [8] | growth ([5]; 100 µM) | growth ([5]; 25 µM)
COc1cccc(C(c2cc3c(cc2O)OCO3)N2CCOCC2)c1OC (stereo not given) | 97.2% | 94.7% | 98% | 102% | 96.5% | 102% | 113% | 108% | – | –
O=[N+]([O-])c1cc(S(=O)(=O)Nc2ccccc2)ccc1Cl | 69.6% | 92.5% | 98.6% | 105% | 84% | 92.1% | 90% | 98.5% | – | –
O=c1[nH]cc(/C=N\Nc2ccccc2)c(=O)[nH]1 | 42.4% | 82.5% | 42.5% | 46.6% | 56.1% | 57% | 76.9% | 37.9% | – | –
CN(C)CCNc1cccc2sc3ccc(O)cc3c(=O)c12 | 64.4% | 65.8% | 29.3% | 24.5% | 27.8% | 25.3% | 17.9% | 24.7% | – | –
COc1cc(N)ccc1Nc1c2ccccc2nc2ccccc12 | 92.3% | 90% | 87.9% | 4.74% (active) | 12.5% | -88.5% (active) | 94.8% | 36.2% | – | –
O=C(CNS(=O)(=O)Cc1ccccc1)NNc1ccccc1 | 56.6% | 82.9% | 21.9% | – | 76.5% | 55.6% | 70.5% | 15% | – | –
Clc1c(Cl)c(Cl)c2c(nnn2C2CCCO2)c1Cl (stereo not given) | – | – | – | – | – | – | – | – | 3.55% (active) and -84.2% (active) | –
O=C(CCc1ccccc1)ON1C(=S)C(c2ccccc2)(c2ccccc2)N=C1Sc1ccccc1 | – | – | – | – | – | – | – | – | 1.09% (active) and 4.44% (active) | –
O=C(NC(=S)Nc1ccccn1)c1ccccc1 | 59.1% | 77.1% | 105% | 96.1% | 24.3% | 87.9% | – | 97% | – | –
C=C1N(C)c2ccc(Cl)cc2C1(C)C | 33.7% | 66.9% | 77.1% | 57.4% | 89% | 17.2% | 68.7% | 40.2% | – | –
CC[C@@]1(OC(=O)CN(C)C)C(=O)OCc2c1cc1n(c2=O)Cc2cc3c(N)cccc3nc2-1 | 13.3% | -11.8% (active) | -44.7% (active) | 3.83% (active) | -1.34% (active) | 0.716% (active) | -14.7% (active) | 0.253% (active) | – | –
COc1cc2c(cc1C[N+](C)(C)CSc1ccccc1)-c1ccccc1CC2 | – | – | – | – | – | – | – | – | -75.8% (active) and -73.3% (active) | –
O=C(O)c1ccccc1.[Ag] | 72.6% | 99.4% | 88.5% | – | 96.4% | 96.8% | 109% | 89.3% | – | –
CC1CCC2(C(=O)O)CCC3(C)C(=CCC4C5(C)CC(O)C(O)C(C)(CO)C5C(O)CC43C)C2C1C (stereo not given) | 97% | 114% | 110% | 107% | 96.9% | 103% | – | 104% | – | –
N#C/C(=C/N1C(=O)/C(=C/c2ccc([N+](=O)[O-])cc2)SC1=S)c1nc2ccccc2s1 | 53.6% | 84% | 99% | 87.8% | 60.7% | 85.9% | 92.6% | 89.7% | – | –
CN(CC(=O)O)c1ccc(/C=C/c2ccnc3ccccc23)cc1 | 55.4% | 65.3% | 38.1% | 84.3% | 31.8% | 89.4% | 91.9% | 85.2% | – | –
CCC(=O)Oc1ccc(/C=N/NC(N)=S)nc1 | 35.7% | 51.2% | 54.9% | 49.5% | 22.5% | 42% | – | 60.5% | – | –
O=C1C=CC(=O)N1c1ccc(N2C(=O)C=CC2=O)cc1 | 95.9% | 89.6% | 107% | 112% | 97% | 98.3% | 115% | 113% | – | –
Cc1cc(C)c(N2C(=O)CC(Sc3ccccc3N)C2=O)c(C)c1 (stereo not given) | 87.8% | 96.2% | -20.8% (active) | 55.9% | 31.7% | 79.2% | – | 50.9% | – | –
Cc1c(-c2ccccc2)[nH]c2ccccc12 | 92.4% | – | 111% | 99.3% | 79.7% | 113% | 102% | 103% | – | –
O=C1c2cccc3cc([N+](=O)[O-])cc(c23)C(=O)N1CCN1CCCC1 | -6.31% (active) | 3.71% (active) | 16.2% | -4.97% (active) | 1.22% (active) | -37.6% (active) | -69.6% (active) | 1.61% (active) | – | –
O=S(=O)(c1cc(Cl)ccc1O)c1cc(Cl)ccc1O | 67% | – | 93.4% | 86.3% | 92.9% | 77.1% | 99.5% | 98.1% | – | –
CO[C@@]12[C@H](COC(N)=O)C3=C(C(=O)C(C)=C(N)C3=O)N1C[C@@H]1N[C@@H]12 | – | – | – | – | – | – | – | – | – | -17.6% (active) and -61.3% (active)
N#CC(=S)Nc1cccc(Cl)c1 | – | – | – | – | – | – | – | – | 0.126% (active) and -100% (active) | –
C=C(C)[C@@H]1CCc2c(O)c(O)c(=O)cc(C)c2C1 | – | – | – | – | – | – | – | – | -84.1% (active) and -67.9% (active) | –
Cc1cc(N=C2C=CC(=[N+](C)C)C=C2)c(N)cc1N | 87.1% | 96.3% | 101% | 84.9% | 68.8% | 82.2% | 60.8% | 89% | – | –
COc1ccc2oc(-c3ccc(Cl)cc3)c(N3CCN(C)CC3)c2c1 | 14.6% | 134% | -19.3% (active) | 0.0094% (active) | -75.8% (active) | 22.4% | -12.4% (active) | -46.6% (active) | – | –
ClCCn1c(CCl)nc2ccc(Cl)cc21 | – | -66.2% (active) | -83% (active) | -54.6% (active) | -6.55% (active) | -28.9% (active) | -2.45% (active) | -43% (active) | – | –
COc1ccc(N)c2c1C(=O)c1ccccc1C2=O | 81.9% | – | 108% | 106% | 95.2% | 102% | 105% | 102% | – | –
